We go through 82 compounds from PubChem BioAssay AID651725 (National Center for Advancing Translational Sciences (NCATS), 2012).

About 2,000 (0.56%) of roughly 360,000 compounds were called active. Inconclusive results (about 2%) are left out. Many of the other results were omitted from the sample, so actives are more common in it than they were. Values without a mark were called inactive. No stated cut-off is given here; in the data, active means activity change below about -65%; inconclusive means mostly about -30% to -63%; inactive means weaker than that.
On the % scale 0 is the no-effect control and ±100 the full control effect.

The target in this assay is Homeobox protein SIX1 (Homo sapiens) + Protein phosphatase EYA2 (Homo sapiens) (UniProt Q15475+O00167). Put plainly: qHTS Assay for Inhibitors of the Six1/Eya2 Interaction. The settings on record: AlphaScreen GST-Six1/His-Eya2 binding, biochemical; active compounds read low. In short, it runs like this: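 Six1/Eya2 binding was read as AlphaScreen signal after compounds were pinned into GST-Six1 plus His-tagged Eya2 (5X stock 250/500 nM) in pH 8.0 Tris/NaCl/TCEP buffer, beads added, then incubated 1 h, 37 C, dark.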
Chain of Homeobox protein SIX1 (Homo sapiens) + Protein phosphatase EYA2 (Homo sapiens) (O00167 whole entry, looked up): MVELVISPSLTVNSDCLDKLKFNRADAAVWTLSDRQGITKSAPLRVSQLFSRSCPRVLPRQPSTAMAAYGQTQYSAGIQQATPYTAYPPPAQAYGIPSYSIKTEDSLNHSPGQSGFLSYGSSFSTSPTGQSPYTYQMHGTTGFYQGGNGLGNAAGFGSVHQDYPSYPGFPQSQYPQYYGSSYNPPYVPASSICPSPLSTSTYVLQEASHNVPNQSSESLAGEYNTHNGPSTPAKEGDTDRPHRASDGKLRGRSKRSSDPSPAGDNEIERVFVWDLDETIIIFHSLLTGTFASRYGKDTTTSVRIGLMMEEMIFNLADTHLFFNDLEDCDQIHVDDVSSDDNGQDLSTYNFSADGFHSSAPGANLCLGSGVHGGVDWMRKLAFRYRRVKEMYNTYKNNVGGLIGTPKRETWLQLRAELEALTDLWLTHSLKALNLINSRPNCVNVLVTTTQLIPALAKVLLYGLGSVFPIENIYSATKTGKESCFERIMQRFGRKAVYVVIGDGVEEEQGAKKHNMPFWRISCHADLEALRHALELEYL
Chain of Homeobox protein SIX1 (Homo sapiens) + Protein phosphatase EYA2 (Homo sapiens) (Q15475 whole entry, looked up): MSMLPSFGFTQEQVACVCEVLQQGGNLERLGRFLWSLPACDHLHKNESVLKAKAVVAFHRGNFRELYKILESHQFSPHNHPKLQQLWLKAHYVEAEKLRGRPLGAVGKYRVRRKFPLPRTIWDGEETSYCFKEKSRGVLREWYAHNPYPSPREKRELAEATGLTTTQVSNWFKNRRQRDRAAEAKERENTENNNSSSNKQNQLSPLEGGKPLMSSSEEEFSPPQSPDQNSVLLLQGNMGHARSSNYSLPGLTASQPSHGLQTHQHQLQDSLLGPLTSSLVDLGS
In the case of `Nc1nc2ncccn2c1-c1ccccc1`, the activity change is 3.63%.

In the case of `Cc1n[nH]c(=O)nc1N/N=C/c1cccs1`, the activity change was -90.5% (active).

Take `COc1ccc(C(=O)/C=C/Nc2ccccn2)cc1`: the activity change is 3.99%.

Consider `COC(=O)C[C@@H]1C=C[C@@H](NC(=O)c2ccc3c(c2)OCO3)[C@@H](CO)O1`, for which the activity change was -3.63%.

On to `O=C1NC[C@@H](CCCCN2CCN(CCc3ccc(O)cc3)C(=O)C2=O)N(CC2CCCCC2)C1=O`, for which the activity change is 3.55%.

As for `COC(=O)[C@]12CCCCC=C1N(Cc1ccco1)C(=O)[C@H](CC(=O)NCCCCc1ccccc1)C2`, the activity change was -13.7%.

As to `CC(=O)N1CCCc2cc(S(=O)(=O)N3CCCC(C(=O)N4CCN(c5cccc(Cl)c5)CC4)C3)ccc21` (configuration not stated), the activity change is -12.9%.

With `Cc1cc(OCc2cc(C(=O)NCc3cc(C(C)C)no3)no2)cc(C)c1Cl`, the activity change was 14%.

In the case of `COc1ccc2c(c1)c(C(=O)N/N=C/c1cccs1)c(C)n2C`, the activity change was -4.11%.

`C/C(=N/NC(=O)CCc1ccccc1)c1ccco1`: the activity change was 2.7%.

Take `COc1ccc(C(=O)NNC(=O)c2cc(C)[nH]n2)cc1`: the activity change is 1.78%.

As for `CCNC(=S)N1CCN(c2ncccn2)CC1`, the activity change is 1.47%.

Regarding `Cn1c(CC(=O)Nc2ccccc2)nnc1SCC(=O)c1ccccc1`, the activity change is 3.83%.

With `CC1(C(=O)Nc2ccc3c(c2)OCCO3)CN(S(C)(=O)=O)CC(=O)N1Cc1cccc(F)c1` (configuration not stated), the activity change is 6.88%.

Take `Cc1ccc(Cn2cc(CN3CC(N4CCN(C)CC4)CS3(=O)=O)nn2)cc1` (configuration not stated): the activity change was 2.69%.

Consider `CCCNC(=O)c1cc(C2CCCCN2S(=O)(=O)c2cn(C)cn2)on1` (configuration not stated), for which the activity change was 0.952%.

Consider `COc1ccc(NC(=O)CCCNC(=O)Cn2cnc3sc4c(c3c2=O)CCCC4)cc1OC`, for which the activity change was -5.21%.

Regarding `CC1Cc2[nH][nH]c(=O)c2C(C2CC2)O1` (configuration not stated), the activity change was -3.07%.

Take `Cc1ccc(S(=O)(=O)N[C@H](CO)C(C)C)cc1`: the activity change is 4.31%.

For the compound `CCN1CCN(C(c2cccnc2)c2cc(Cl)c3cccnc3c2O)CC1` (configuration not stated), the activity change is -90.1% (active).

As for `CCOC(=O)[C@]12CCC=C1N(Cc1ccco1)C(=O)[C@H](CC(=O)N1CCSCC1)C2`, the activity change was 13%.

With `COc1ccc(/C=N/Nc2ncnc3sc4c(c23)CCCC4)cc1O`, the activity change is -78.1% (active).

As for `CCCCNS(=O)(=O)c1ccc2nc(SCC(=O)Nc3cc(C)cc(C)c3)[nH]c2c1`, the activity change was -4.15%.

On to `COC(=O)c1ccc(Nc2ncnc3sccc23)cc1`, for which the activity change is -1.71%.

Turning to `Nc1nonc1-n1nnc(C(=O)N/N=C\c2ccncc2)c1CN1CCCCC1`, the activity change is -5.55%.

`COc1ccc(CC(N)c2csc(NC(=O)Cc3ccccc3)n2)cc1` (configuration not stated): the activity change was -12.1%.

For `CCOc1ccc(NC(=S)N2CCCCCC2)cc1`, the activity change was -13.8%.

Consider `c1ccc(-c2nccc(-c3ccc(-n4cnc5ccccc54)cc3)n2)nc1`, for which the activity change is -10.5%.

For the compound `Cc1cccc(NC(=O)c2cc(N3C(=O)CCC3=O)ccc2Cl)n1`, the activity change was 3.08%.

Regarding `COc1ccc2c(c1)CCCO[C@]21O[C@H](CCO)C[C@H](O)[C@H]1O`, the activity change is 6.3%.

Consider `O=C(Cc1ccc(Cl)cc1)c1ccccc1`, for which the activity change was 4.47%.

On to `COc1cc(/C=N/NC(=S)Nc2cccnc2)cc(OC)c1O`, for which the activity change is 0%.

Turning to `O=C(OCN1C(=O)c2ccccc2C1=O)/C(=C\c1ccco1)NC(=O)c1ccccc1`, the activity change is -1.79%.

Turning to `CCCCCCCCN1C(=O)[C@H](CC(=O)NCc2cccc3ccccc23)C[C@@]2(C(=O)OC)CCCCC=C12`, the activity change was 0.0747%.

On to `C/C(=N\NC(=O)Cc1ccc(Cl)cc1)c1ccccn1`, for which the activity change is -85.5% (active).

For the compound `COc1ccccc1Cc1c(-c2ccc(Cl)cc2)nc2c3ccccc3ccn12`, the activity change is 9.04%.

For the compound `COc1cc(/C=C/CO)cc(OC)c1O[C@@H]1O[C@H](CO)[C@@H](O)[C@H](O)[C@H]1O`, the activity change is 5%.

As to `COc1ccc(/C=N/Nc2nc(-c3ccc(C)cc3)c(C#N)c(=O)[nH]2)cc1`, the activity change is 1.97%.

On to `COc1ccccc1C(=O)NCC(=O)OCC(=O)NNC(=O)c1ccc(Br)cc1`, for which the activity change was -6.57%.

As for `Nc1nonc1-n1nnc(C(=O)N/N=C/c2ccccc2O)c1CN1CCCC1`, the activity change was -91.1% (active).

Regarding `O=C(N/N=C/c1cccc(OC(=O)c2ccc([N+](=O)[O-])cc2)c1)c1cccnc1`, the activity change was -3.98%.

On to `Cc1ncc(CO)c(/C=N/NC(=O)c2cccc(S(=O)(=O)N3CCCC3)c2)c1O`, for which the activity change was -82.4% (active).

Regarding `Cc1ccc(CNC(=O)CCCNC(=O)c2ccc(Cl)cc2)n1C`, the activity change was -7.14%.

On to `CC(C)C[C@H]1CNC(=O)C(=O)N1C[C@@H]1CCCN1C[C@H](Cc1ccccc1)N1C[C@H](CC(C)C)N(CC2CCCCCC2)C(=O)C1=O`, for which the activity change is -1.64%.

As for `Cc1ccc(/C=N/NC(=O)CSc2nc3ccccc3o2)cc1`, the activity change was -87.1% (active).

For `CCOc1ccc(C(CCc2ccccc2)NC(=O)c2ccc(OC)c(OC)c2)cc1OCC` (configuration not stated), the activity change was -5.59%.

In the case of `O=[N+]([O-])c1cccc(S(=O)(=O)NCc2ccccn2)c1`, the activity change was -5.71%.

Turning to `C=CCC[C@H](CCCCC)OC(=O)/C=C/[C@H](O)[C@@H](O)C[C@@H](O)CC=C`, the activity change was 9.69%.

On to `Cc1ccc2c(c1)c1ncnc(N3CCc4ccccc4C3)c1n2C`, for which the activity change is -7.75%.

On to `COCCNC(=O)CSc1nc(N)c(NC(=O)c2ccco2)c(=O)[nH]1`, for which the activity change is 2.42%.

For the compound `CN1C(c2ccc(F)cc2)=CS/C1=C(/C#N)c1nnc2n1-c1ccccc1SC2`, the activity change was -14.2%.

As to `COc1ccc(CCn2c(=N)c(C(=O)NCc3ccco3)cc3c(=O)n4cccc(C)c4nc32)cc1`, the activity change is -68.6% (active).

`O=C(NCCN1CCOCC1)Nc1cccc(Cl)c1`: the activity change was 3.67%.

For `Cc1cc(NC(=O)c2cccc(N3C(=O)CCC3=O)c2)no1`, the activity change is -70.6% (active).

Take `C[C@H]1COc2cc(N3CCSCC3)ccc2S(=O)(=O)N1`: the activity change was 3.55%.

On to `O=C1CCC/C(=N\NC(=O)NC2CCCCC2)C1`, for which the activity change was 4.54%.

With `O=C(c1ncn2c1c(=O)[nH]c1ccccc12)N1CCc2ccccc2C1`, the activity change was -3.9%.

`Cc1nnc(N/N=C/c2ccccn2)[nH]c1=O`: the activity change is -72.8% (active).

Turning to `O=C(CCC(=O)N/N=C/c1ccc(Br)o1)N/N=C/c1ccc(Br)o1`, the activity change is 0.575%.

Turning to `Oc1ccc(N=Nc2nccs2)c(O)c1`, the activity change was -77.5% (active).

Take `O=C(CN1C(=O)c2cccc3cccc(c23)C1=O)N1CCCCC1`: the activity change is 2.22%.

Regarding `O=S(=O)(NCc1ccccc1)c1ccc(S(=O)(=O)N2CCCC2)cc1`, the activity change is 0%.

Take `CC1CN(S(=O)(=O)c2cccc(C(F)(F)F)c2)CN1C(=O)N1CCOCC1` (configuration not stated): the activity change is -0.306%.

In the case of `O=C(Nc1ccc(Br)cc1)c1cc(S(=O)(=O)Nc2ccccn2)ccc1Cl`, the activity change was -3.31%.

In the case of `C/C(=N/NC(=O)c1ccn(C)n1)c1ccncc1`, the activity change was 5.19%.

`COc1ccc2c(c1)N(C)/C(=C1/SC(=S)N(NC(C)=O)C1=O)S2`: the activity change is -8.77%.

In the case of `O=C1NC[C@H](CCCCN2CCN(CCc3ccccc3)C(=O)C2=O)N(CC2CCCCC2)C1=O`, the activity change is -4.53%.

For `Cc1[nH]c2ccccc2c1C(=O)c1cc([C@H](NC(=O)OC(C)(C)C)C(C)C)sc1N`, the activity change was -28%.

For the compound `COc1ccc(NC(=O)CCNC(=O)Cn2cnc3sc4c(c3c2=O)CCCC4)cc1OC`, the activity change is -2.73%.

As to `CCC(NC(=O)c1ccccc1NC(=O)c1ccccc1)C(=O)NNC(=O)CSc1nc2ccccc2o1` (configuration not stated), the activity change is -24.4%.

As to `COc1ccc(CC(=O)Nc2ccccc2NC(=O)c2ccco2)cc1OC`, the activity change was -2.61%.

For `Cc1ccc2cccc([N+](=O)[O-])c2n1`, the activity change was -20.1%.

On to `CCOc1ccc(CN2CCN(Cc3ccon3)CC2CCO)cc1` (configuration not stated), for which the activity change is 5.89%.

`O=C(NC1CCCC1)C1c2ccccc2OCC(=O)N1CC(F)(F)F` (configuration not stated): the activity change is -3%.

Consider `Cc1ccc(-n2c(SCC(=O)NCCC3=CCCCC3)nc3n[nH]c(C)c3c2=N)cc1Cl`, for which the activity change is -17.6%.

For `O=c1nc2s/c(=C\c3ccco3)c(=O)n2nc1Cc1ccccc1`, the activity change was -82.8% (active).

`CCOC(=O)N1CCN(C(=O)C[C@@H]2C[C@@]3(C(=O)OC)CC(C)(C)CC=C3N(Cc3ccco3)C2=O)CC1`: the activity change was -1.81%.

For the compound `Cc1cc(OC(=O)c2ccc(Cl)cc2)cc(=O)n1C`, the activity change was -92.4% (active).

Consider `Cc1cc(C)c(S(=O)(=O)NN=C2c3ccccc3[C@H]3Cc4csc[n+]4[C@@H]23)c(C)c1`, for which the activity change is -12.5%.

Turning to `CCOc1ccc(-n2c(O)c(/C=N/Nc3nnc(C)c(=O)[nH]3)c3ccccc3c2=O)cc1`, the activity change is -93.7% (active).

Consider `Cn1c(CNc2nc(-c3ccccc3)cs2)nnc1SCC(=O)c1ccccc1`, for which the activity change was -73.7% (active).

In the case of `Fc1ccccc1Cc1ccc(Cl)nn1`, the activity change was 4.04%.
